Reference: the supplement of paper PMC6555819

System: VDR:RXRa (NR concentration 270 nM, RXRa partner concentration 90 nM)
Assay: PBM binding z-score (relative to random genomic background probes); higher = stronger binding; sequences stand for … in GC…GCGATTGACAGCGTAGAATGAAGG
Experimental: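 Protein-binding microarray (Agilent 4x180K custom design, double-stranded 60-nt probes: 5' GC cap, 34-nt variable region, 24-nt constant primer region; full probe sequence given). Purified or IVT nuclear receptor:RXRα heterodimers (3:1 NR:RXRα, mostly 270:90 nM) or homodimers were incubated for 1 h in PBS with 2% milk and no ligand, then detected with Alexa488 antibodies. Fluorescence from o1-orientation probes (~5 replicates averaged) was converted to z-scores against 500 random hg19 background probes. Variable regions are seed direct-repeat (DR0–DR5) sites, all their single-nucleotide variants and half-site ablations.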

| Sequence | PBM binding z-score |
| --- | --- |
| TGTATTAGTTGAAGGGCAACCGACGAGTCCGTTT | 0.926 |
| AGACCGAGGGCAATGAGTTGATAGCACGGGTGGC | 4.82 |
| CCGACTGGGGCAGAAAGGTTACCATGCCATCCGG | 0.756 |
| AGAACGAGGGCAATGACTTGATAGCACGGGTGGC | 0.34 |
| CCGACTGGGGCATAAGGTTACGATAAGCCAGCCC | 0.321 |
| CCGACTGGGGCAGAAAGGTTACCAGACCATCCGG | 0.696 |
| GCTGCTAGTTCAGGTTGGTCAGCTAACGGGTACG | 0.0828 |
| TTACCAAGGTGAAATGTCGTTGATGCACGCCTTG | 0.159 |
| TGAACGAGGTTAAAGATCAGGGAACGTGGCGTCG | 1.8 |
| TGTGCTAGGTCAACGATGGTCAGCTAATCTGCTA | 1.65 |
| CCTGCTAGGTCATGGTCAGCAAATCTACAGTATG | 1.48 |
| TGTTGTAGATCAACAGGAGGTTAAGAAAGATCGA | 0.37 |
| ATCGAAAGGTCGTTAGGTGAGTATACAGAAAGGC | 3.58 |
| GCTAGCAGGCCATTTGGCTCACTCAATGACGGGC | -0.942 |
| ATATGTCGGTTAGCTGGGGTCATTCAGACTAGGC | 5.12 |
| ATCTCTCGGTAACAAGTTCAGTGAAAGAGAGGAC | 1.62 |
| TCTGCTAGGTCAGTTGGTGAGCTAACGAGCTGCC | -0.377 |
| CAAACTAGGTTACGAAAGGTCAAAGTCGAATGAC | 5.53 |
| CCTTACGGGTCACTAACAGGTTATAGCATTTGGA | 3.28 |
| TCTTGTAGATCAAGCAGGTTAACAAAGCCTGAGT | 0.729 |

| Sequence | PBM binding z-score |
| --- | --- |
| ACAGACAGGTGATGCAGGTAACTCAGGCTATCAT | -0.283 |
| TCATATAGGTAAGGGTGAAAGTCGAACGATATGA | 0.991 |
| ATCGAAAGGTCGGGGTGAGTATAGAGAAAGGGAA | 3.1 |
| ACAGACCGGTGAGTGAAGGTAACTCAGCTGGACG | -0.63 |
| CCTAGCAGGCCAATCTCGGTCACTCAAGGCTTGA | -0.37 |
| CCTACTGTGCCATCAGGTCATTGATATCAACGTT | 2.56 |
| GCGACTGGGTCATCAGCAGGTTACCATAACTTAA | 2.27 |
| CCTTACGGGTCACTCCAGGTTATAGCGTCGGAGT | 4.14 |
| CCTAGCAGGCCACTCTGGGTCACTCAAGGCTTGA | 0.79 |
| TCATATAGATAAATGCTAGGTGAAAGTCCGATCT | 0.736 |
| CGAACGAGGGCAGGAGTTGATAGCAAATGCCGAT | -0.167 |
| TCTGGTTGGTCAAAGGTCACACACTCGAAATGCG | 5.33 |
| ACTATTAGTTGACTTAGGGCAGCCGATACGACGC | 0.0476 |
| TTACCAAGGTGAGCTGAGGTCGTCGATCCAACTC | 3.49 |
| TCTTGTAGATTAGCAGGTTAAGAAAGCTGGCCAA | 0.63 |
| GCTAGTTGGTCAGTAAAAGGTCTCACACCGGTCG | -0.141 |
| GCTCCTAGGTCAGGTTGGTCAGCTAACGGGTACG | 0.913 |
| TCGCGTAGGTTAGTCGGGGCATTCAGCCAACATA | 2.54 |
| CTACCAAGGTGCACAAGGTCGTTGATTACTATTC | 3.17 |
| GCAAGTTGGTCAGTAAAAGGTCACACACCGGTCG | 4.11 |
